Data reported in article PMC7862700, “An all-to-all approach to the identification of sequence-specific readers for epigenetic DNA modifications on cytosine”.

Tests used:
Assay in all cases: DAPPL (digital affinity profiling via proximity ligation, sequencing); 10 mM Tris-HCl pH 7.5, 50 mM NaCl, 1 mM DTT, 4% glycerol, room temperature, 30 min; GST-TFs on glutathione beads, 16-mer random dsDNA library, 0.1% formaldehyde crosslink after washing; high values mean tight binding
FEV = target: T1, FEV (Homo sapiens, UniProt Q99581 1-238); settings: protein: recombinant; tags: N-terminal GST; dsDNA, one strand shown
T1 sequence: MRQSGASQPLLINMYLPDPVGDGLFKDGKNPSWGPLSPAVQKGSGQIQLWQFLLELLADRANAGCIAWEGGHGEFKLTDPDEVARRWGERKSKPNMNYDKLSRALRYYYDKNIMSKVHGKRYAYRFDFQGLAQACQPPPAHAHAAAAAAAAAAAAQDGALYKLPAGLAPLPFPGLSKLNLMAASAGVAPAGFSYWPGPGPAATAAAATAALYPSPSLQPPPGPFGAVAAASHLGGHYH
How it was run: (§1)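 After expression in yeast as GST fusions, human transcription factors were bound to glutathione beads, DNA-barcoded and mixed with a tag-only sample. The pools were incubated with 200 nmole of a 16-mer random double-stranded DNA library in Tris/NaCl/DTT/glycerol buffer (30 min, room temperature), washed and crosslinked with 0.1% formaldehyde. Proximity ligation with BsaI/T4 ligase ran for 1 h at 37 °C, before PCR amplification and sequencing on an Illumina NextSeq500. Binding signal is a hexamer's read frequency for a factor divided by its frequency for the tag-only sample.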

ETV5 = ETV5 (Homo sapiens, UniProt P41161 1-510); settings: protein: recombinant; tags: N-terminal GST; dsDNA, one strand shown
Sequence of ETV5 (P41161 whole entry): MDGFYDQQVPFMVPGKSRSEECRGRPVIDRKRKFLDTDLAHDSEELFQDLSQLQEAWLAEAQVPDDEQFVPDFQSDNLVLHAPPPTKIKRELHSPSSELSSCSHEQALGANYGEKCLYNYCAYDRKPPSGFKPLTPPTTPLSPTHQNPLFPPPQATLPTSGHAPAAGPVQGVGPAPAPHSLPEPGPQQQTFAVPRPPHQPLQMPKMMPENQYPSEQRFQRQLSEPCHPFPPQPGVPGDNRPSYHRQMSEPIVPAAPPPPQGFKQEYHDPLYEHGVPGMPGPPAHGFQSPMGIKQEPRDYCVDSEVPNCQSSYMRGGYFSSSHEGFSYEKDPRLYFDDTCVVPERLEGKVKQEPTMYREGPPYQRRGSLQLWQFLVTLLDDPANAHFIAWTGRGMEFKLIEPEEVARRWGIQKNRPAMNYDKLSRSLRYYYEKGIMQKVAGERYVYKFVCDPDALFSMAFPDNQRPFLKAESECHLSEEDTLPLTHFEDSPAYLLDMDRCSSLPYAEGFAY
How it was run: as §1

HSF1 = HSF1 (Homo sapiens, UniProt Q00613 1-529); settings: protein: recombinant; tags: N-terminal GST; chain copies: 3; dsDNA, one strand shown
Sequence of HSF1 (Q00613 whole entry): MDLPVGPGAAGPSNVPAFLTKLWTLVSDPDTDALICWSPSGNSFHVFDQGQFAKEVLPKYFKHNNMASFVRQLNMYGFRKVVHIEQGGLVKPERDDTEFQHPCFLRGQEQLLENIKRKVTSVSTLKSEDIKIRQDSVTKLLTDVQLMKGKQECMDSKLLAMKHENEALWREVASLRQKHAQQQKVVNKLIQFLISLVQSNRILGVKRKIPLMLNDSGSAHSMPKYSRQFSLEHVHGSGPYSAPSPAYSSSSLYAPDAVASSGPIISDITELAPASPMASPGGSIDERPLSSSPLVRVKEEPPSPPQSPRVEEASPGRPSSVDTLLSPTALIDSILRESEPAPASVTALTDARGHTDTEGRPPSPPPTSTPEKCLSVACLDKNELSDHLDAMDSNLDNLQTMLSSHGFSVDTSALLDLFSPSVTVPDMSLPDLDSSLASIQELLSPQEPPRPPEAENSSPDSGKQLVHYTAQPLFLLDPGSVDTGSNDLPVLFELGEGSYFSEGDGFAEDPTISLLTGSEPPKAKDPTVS
How it was run: as §1

SPIC = target: T2, SPIC (Homo sapiens, UniProt Q8N5J4 1-248); settings: protein: recombinant; tags: N-terminal GST; dsDNA, one strand shown
T2 sequence: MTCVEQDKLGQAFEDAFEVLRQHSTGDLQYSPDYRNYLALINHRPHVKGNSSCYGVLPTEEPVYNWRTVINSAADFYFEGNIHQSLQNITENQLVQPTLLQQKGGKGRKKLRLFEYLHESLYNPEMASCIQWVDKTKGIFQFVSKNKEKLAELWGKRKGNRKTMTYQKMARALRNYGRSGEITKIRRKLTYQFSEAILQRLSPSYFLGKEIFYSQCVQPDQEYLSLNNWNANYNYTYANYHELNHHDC
How it was run: as §1

ELF4 = ELF4 (Homo sapiens, UniProt Q99607 1-663); settings: protein: recombinant; tags: N-terminal GST; dsDNA, one strand shown
Sequence of ELF4 (Q99607 whole entry): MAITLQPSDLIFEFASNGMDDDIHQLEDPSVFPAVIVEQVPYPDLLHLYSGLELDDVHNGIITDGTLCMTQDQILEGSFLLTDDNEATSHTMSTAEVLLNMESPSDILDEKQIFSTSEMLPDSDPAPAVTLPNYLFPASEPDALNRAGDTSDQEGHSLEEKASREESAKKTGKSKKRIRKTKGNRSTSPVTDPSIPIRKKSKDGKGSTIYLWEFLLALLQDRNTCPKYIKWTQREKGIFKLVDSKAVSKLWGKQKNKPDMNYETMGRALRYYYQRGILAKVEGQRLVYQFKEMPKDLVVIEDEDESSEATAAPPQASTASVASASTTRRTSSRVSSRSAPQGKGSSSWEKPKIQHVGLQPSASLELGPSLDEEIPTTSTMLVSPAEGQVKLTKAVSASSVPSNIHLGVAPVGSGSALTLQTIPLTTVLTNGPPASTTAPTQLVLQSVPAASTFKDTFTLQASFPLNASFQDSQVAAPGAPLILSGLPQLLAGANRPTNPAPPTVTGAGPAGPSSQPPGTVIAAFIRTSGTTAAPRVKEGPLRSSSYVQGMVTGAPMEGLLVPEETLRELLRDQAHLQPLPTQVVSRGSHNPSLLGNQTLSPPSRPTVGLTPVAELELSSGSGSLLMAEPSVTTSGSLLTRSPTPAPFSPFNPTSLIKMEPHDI
How it was run: as §1

ELK4 = target: T3, ELK4 (Homo sapiens, UniProt P28324-2 1-405); settings: protein: recombinant; tags: N-terminal GST; dsDNA, one strand shown
T3 sequence: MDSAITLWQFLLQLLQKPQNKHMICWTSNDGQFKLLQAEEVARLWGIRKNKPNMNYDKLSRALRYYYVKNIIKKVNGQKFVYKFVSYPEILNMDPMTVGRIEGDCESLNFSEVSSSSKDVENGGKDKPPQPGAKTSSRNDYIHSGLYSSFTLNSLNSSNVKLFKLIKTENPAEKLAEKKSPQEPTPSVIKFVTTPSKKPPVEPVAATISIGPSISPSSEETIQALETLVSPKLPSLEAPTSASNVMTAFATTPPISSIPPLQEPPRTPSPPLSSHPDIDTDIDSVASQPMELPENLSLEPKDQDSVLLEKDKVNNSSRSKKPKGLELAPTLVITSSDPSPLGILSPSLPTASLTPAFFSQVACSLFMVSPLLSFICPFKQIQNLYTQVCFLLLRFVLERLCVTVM
How it was run: as §1

ETV2 = target: T4, ETV2 (Homo sapiens, UniProt O00321 1-342); settings: protein: recombinant; tags: N-terminal GST; dsDNA, one strand shown
T4 sequence: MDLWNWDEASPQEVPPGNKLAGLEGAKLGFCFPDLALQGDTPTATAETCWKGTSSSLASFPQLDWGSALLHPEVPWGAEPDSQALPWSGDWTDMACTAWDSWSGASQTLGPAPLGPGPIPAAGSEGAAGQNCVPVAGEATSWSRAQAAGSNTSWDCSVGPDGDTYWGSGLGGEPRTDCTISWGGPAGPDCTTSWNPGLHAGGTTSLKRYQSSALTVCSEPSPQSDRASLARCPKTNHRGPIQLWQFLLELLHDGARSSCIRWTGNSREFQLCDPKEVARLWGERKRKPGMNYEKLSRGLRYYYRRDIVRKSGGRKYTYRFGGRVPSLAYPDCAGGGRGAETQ
How it was run: as §1

ELF3 = target: T5, ELF3 (Homo sapiens, UniProt P78545 1-371); settings: protein: recombinant; tags: N-terminal GST; dsDNA, one strand shown
T5 sequence: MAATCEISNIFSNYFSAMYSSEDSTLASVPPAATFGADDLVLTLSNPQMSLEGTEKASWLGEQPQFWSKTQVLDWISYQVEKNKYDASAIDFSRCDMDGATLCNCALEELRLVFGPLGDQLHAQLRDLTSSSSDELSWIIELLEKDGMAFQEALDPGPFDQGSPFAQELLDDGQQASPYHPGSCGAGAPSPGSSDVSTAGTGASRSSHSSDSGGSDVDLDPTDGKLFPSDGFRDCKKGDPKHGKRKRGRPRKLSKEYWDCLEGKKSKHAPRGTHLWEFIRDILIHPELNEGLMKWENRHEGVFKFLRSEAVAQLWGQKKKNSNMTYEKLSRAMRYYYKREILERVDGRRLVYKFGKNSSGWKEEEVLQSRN
How it was run: as §1

CRX = CRX (Homo sapiens, UniProt O43186 1-299); settings: protein: recombinant; tags: N-terminal GST; dsDNA, one strand shown
Sequence of CRX (O43186 whole entry): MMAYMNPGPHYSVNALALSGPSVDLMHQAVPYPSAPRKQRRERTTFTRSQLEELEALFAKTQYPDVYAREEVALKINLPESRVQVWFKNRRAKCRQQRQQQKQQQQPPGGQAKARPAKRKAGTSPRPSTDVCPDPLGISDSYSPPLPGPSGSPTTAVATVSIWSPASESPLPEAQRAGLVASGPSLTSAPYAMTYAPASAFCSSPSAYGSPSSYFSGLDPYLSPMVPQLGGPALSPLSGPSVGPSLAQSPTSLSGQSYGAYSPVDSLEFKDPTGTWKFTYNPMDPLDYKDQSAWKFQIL
How it was run: as §1

ETV1 = ETV1 (Homo sapiens, UniProt P50549 1-477); settings: protein: recombinant; tags: N-terminal GST; dsDNA, one strand shown
Sequence of ETV1 (P50549 whole entry): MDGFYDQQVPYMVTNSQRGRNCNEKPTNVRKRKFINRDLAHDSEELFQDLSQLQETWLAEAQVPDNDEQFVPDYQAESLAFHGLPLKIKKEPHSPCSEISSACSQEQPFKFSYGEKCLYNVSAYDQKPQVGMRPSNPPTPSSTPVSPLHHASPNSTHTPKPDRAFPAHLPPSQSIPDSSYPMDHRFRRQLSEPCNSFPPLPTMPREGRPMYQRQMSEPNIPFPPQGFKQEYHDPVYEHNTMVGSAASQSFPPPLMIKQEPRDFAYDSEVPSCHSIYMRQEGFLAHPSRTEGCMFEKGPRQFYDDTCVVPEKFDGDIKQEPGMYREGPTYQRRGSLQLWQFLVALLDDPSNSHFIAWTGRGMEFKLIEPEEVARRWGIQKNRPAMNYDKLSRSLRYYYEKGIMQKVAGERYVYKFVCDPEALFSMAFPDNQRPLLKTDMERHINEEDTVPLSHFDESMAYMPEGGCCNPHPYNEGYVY
How it was run: as §1

ERF = target: T6, ERF (Homo sapiens, UniProt P50548 1-548); settings: protein: recombinant; tags: N-terminal GST; dsDNA, one strand shown
T6 sequence: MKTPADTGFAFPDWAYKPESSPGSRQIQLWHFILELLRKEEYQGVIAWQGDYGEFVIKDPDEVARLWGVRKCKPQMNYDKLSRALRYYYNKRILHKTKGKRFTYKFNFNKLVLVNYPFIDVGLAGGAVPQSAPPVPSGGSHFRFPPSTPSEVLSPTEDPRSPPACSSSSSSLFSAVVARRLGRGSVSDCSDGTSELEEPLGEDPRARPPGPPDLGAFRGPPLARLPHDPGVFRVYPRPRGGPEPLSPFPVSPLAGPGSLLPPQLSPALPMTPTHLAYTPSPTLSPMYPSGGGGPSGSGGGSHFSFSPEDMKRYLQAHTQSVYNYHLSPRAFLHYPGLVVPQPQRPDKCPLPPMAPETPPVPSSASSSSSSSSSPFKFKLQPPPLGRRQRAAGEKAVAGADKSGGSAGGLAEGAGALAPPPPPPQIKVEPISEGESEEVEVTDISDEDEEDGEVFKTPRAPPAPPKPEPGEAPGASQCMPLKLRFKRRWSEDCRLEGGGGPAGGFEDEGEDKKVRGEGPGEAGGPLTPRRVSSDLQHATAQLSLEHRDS
How it was run: as §1

ETV3L = target: T7, ETV3L (Homo sapiens, UniProt Q6ZN32 1-361); settings: protein: recombinant; tags: N-terminal GST; dsDNA, one strand shown
T7 sequence: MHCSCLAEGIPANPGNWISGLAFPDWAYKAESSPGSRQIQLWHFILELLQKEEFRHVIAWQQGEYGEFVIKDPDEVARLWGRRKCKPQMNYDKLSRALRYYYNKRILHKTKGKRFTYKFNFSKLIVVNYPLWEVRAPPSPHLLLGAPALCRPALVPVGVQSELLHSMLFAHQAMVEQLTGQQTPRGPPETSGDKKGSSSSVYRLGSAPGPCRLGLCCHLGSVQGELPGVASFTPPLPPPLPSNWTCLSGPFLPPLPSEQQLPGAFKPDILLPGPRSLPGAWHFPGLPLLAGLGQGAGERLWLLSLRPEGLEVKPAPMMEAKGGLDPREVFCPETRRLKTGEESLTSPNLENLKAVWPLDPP
How it was run: as §1

ETS2 = target: T8, ETS2 (Homo sapiens, UniProt P15036 1-469); settings: protein: recombinant; tags: N-terminal GST; dsDNA, one strand shown
T8 sequence: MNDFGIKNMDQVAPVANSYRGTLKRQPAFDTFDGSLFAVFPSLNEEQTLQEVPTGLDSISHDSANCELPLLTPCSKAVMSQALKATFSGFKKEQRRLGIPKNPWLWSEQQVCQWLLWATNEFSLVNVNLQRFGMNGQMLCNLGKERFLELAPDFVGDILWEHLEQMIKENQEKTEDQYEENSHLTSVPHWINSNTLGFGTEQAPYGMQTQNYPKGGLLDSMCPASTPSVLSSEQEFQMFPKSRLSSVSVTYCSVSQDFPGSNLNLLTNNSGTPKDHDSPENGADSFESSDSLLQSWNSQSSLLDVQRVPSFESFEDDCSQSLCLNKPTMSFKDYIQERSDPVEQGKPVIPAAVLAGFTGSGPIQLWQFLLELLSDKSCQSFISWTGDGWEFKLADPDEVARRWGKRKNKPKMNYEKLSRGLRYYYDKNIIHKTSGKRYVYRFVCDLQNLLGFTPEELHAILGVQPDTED
How it was run: as §1

SPDEF = target: T9, SPDEF (Homo sapiens, UniProt O95238 1-335); settings: protein: recombinant; tags: N-terminal GST; dsDNA, one strand shown
T9 sequence: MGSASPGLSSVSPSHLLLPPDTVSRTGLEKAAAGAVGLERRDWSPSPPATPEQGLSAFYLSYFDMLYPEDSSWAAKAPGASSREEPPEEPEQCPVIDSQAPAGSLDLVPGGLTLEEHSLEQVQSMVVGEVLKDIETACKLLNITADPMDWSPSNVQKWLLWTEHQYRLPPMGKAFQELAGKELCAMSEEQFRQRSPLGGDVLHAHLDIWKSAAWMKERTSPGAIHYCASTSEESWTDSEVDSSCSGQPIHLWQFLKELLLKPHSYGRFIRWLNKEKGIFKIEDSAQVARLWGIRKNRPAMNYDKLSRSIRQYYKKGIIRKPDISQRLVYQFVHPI
How it was run: as §1

ETV7 = target: T10, ETV7 (Homo sapiens, UniProt Q9Y603 1-341); settings: protein: recombinant; tags: N-terminal GST; dsDNA, one strand shown
T10 sequence: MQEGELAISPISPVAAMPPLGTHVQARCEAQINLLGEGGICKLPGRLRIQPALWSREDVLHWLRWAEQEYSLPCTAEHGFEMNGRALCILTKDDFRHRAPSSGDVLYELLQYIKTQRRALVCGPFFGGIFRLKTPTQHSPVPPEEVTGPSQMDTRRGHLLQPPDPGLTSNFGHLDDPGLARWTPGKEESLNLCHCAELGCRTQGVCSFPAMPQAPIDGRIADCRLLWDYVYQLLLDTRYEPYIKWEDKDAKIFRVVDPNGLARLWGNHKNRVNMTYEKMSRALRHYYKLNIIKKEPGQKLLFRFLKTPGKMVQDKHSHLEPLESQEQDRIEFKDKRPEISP
How it was run: as §1

ELF5 = target: T11, ELF5 (Homo sapiens, UniProt Q9UKW6-2 1-255); settings: protein: recombinant; tags: N-terminal GST; dsDNA, one strand shown
T11 sequence: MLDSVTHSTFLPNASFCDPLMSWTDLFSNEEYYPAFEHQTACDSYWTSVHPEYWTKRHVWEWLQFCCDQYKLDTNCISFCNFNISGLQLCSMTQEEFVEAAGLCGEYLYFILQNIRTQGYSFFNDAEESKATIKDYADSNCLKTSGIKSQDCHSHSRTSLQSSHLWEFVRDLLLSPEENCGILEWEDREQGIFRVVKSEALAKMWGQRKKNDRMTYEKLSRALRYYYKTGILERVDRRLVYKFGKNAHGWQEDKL
How it was run: as §1

ETV3 = target: T12, ETV3 (Homo sapiens, UniProt P41162-2 1-143); settings: protein: recombinant; tags: N-terminal GST; dsDNA, one strand shown
T12 sequence: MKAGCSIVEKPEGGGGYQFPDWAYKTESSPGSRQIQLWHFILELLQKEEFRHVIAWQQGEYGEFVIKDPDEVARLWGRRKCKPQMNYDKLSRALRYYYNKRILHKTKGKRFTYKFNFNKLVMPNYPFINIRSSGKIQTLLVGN
How it was run: as §1

ETV6 = ETV6 (Homo sapiens, UniProt P41212 1-452); settings: protein: recombinant; tags: N-terminal GST; dsDNA, one strand shown
Sequence of ETV6 (P41212 whole entry): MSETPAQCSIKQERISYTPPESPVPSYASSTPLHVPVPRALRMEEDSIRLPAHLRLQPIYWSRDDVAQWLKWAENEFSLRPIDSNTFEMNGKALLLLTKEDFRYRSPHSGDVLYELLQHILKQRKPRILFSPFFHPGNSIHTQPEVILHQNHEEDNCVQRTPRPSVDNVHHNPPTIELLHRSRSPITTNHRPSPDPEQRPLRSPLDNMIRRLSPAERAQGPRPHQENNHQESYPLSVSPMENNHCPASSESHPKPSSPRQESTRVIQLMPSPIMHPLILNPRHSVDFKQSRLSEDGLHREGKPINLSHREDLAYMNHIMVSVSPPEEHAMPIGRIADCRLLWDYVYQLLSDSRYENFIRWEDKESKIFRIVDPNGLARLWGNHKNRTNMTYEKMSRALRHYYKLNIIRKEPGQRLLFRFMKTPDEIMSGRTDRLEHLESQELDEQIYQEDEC
How it was run: as §1

TGATGC
binding signal (FEV): 1.44 fold enrichment (6-mer frequency, TF over GST control) | binding signal (ETV5): 1.49 fold enrichment (6-mer frequency, TF over GST control) | binding signal (HSF1): 1.27 fold enrichment (6-mer frequency, TF over GST control) | binding signal (SPIC): 1.72 fold enrichment (6-mer frequency, TF over GST control) | binding signal (ELF4): 1.66 fold enrichment (6-mer frequency, TF over GST control) | binding signal (ELK4): 1.6 fold enrichment (6-mer frequency, TF over GST control) | binding signal (ETV2): 1.49 fold enrichment (6-mer frequency, TF over GST control) | binding signal (ELF3): 1.71 fold enrichment (6-mer frequency, TF over GST control) | binding signal (CRX): 1.34 fold enrichment (6-mer frequency, TF over GST control) | binding signal (ETV1): 1.55 fold enrichment (6-mer frequency, TF over GST control) | binding signal (ERF): 1.48 fold enrichment (6-mer frequency, TF over GST control) | binding signal (ETV3L): 1.61 fold enrichment (6-mer frequency, TF over GST control) | binding signal (ETS2): 1.58 fold enrichment (6-mer frequency, TF over GST control) | binding signal (SPDEF): 1.45 fold enrichment (6-mer frequency, TF over GST control) | binding signal (ETV7): 1.54 fold enrichment (6-mer frequency, TF over GST control) | binding signal (ELF5): 1.52 fold enrichment (6-mer frequency, TF over GST control) | binding signal (ETV3): 1.67 fold enrichment (6-mer frequency, TF over GST control) | binding signal (ETV6): 1.52 fold enrichment (6-mer frequency, TF over GST control)
